A selection: hits, their analogues and other compounds. The true share with any hit is near 0.43%.
N370S GC: inhibits or activates N370S mutant glucocerebrosidase | N370S GC spleen homogenate, 4MU-glucoside fluorescence | P04062 | Potency, µM (series often up to 59.4 µM), without a hit: at the highest dose activity change, negative = inhibition, actives largely listed as inhibitors | hit rate 0.092% among 330,000;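 note: potency is the fitted concentration of half-maximal effect; 0% = full enzyme activity and -100% = no enzyme basal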
GAA inhib: inhibitors of human lysosomal alpha-glucosidase; hit rate 0.005% among 200,000; Potency, µM (doses to about 76.9 µM), without a hit: at the highest dose activity change, negative = inhibition, usual class: inhibitors; AID 1466; purified human GAA, 4-MU-alpha-glucoside fluorescence;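 note: potency is the fitted concentration of half-maximal effect; plate controls were uninhibited enzyme wells for no effect and no-enzyme background for full effect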
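qHTS format, compound range up to 77 uM. Human lysosomal enzyme at 4 nM, 400 uM 4-MU glucoside substrate, pH 5.0, 20 min room temperature; fluorescence after alkaline stop gives activity normalized to controls.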
GLA inh pH 4.5: inhibitors of human alpha-galactosidase A at pH 4.5. P06280. purified enzyme, 4-MU-alpha-Gal fluorescence, pH 4.5. activity change, negative = inhibition, % at 105 µM. 230,000 tested, under 10 active. AID 1467;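 note: 0% = full activity with enzyme and -100% = basal without enzyme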
Target sequence (P06280 whole entry, looked up): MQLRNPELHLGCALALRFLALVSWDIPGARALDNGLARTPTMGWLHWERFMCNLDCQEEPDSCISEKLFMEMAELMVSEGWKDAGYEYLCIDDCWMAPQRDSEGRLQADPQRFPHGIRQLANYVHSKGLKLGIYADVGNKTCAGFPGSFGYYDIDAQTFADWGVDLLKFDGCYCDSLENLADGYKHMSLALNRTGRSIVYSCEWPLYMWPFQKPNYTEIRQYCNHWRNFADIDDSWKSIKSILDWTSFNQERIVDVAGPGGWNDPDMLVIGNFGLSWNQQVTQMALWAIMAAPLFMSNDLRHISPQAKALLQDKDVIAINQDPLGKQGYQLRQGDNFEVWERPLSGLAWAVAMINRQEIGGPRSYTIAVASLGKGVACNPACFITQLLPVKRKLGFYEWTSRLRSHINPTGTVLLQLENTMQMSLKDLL
GLA spleen mod: alpha-galactosidase A (human) modulation | AID 2107 | hit rate 0.008% among 240,000 | P06280 | Potency, µM (top dose mostly 80 µM), inactives show top-dose activity change, negative = inhibition, hits mostly inhibitors | human spleen homogenate, 4MU-alpha-Gal fluorescence, 40 min;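 note: potency is the fitted concentration of half-maximal effect; 0% = enzyme with vehicle and -100% = no enzyme basal signal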
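Inhibition or activation of alpha-galactosidase in human spleen homogenate is scored by 4-MU fluorescence after 40 min at 37C, pH 5.0, with 1 mM substrate. AC50s come from concentration-response fitted to the Hill equation.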
GAA glycogen mod: inhibitors or activators of human alpha-glucosidase glycogen cleavage. recombinant GAA, glycogen substrate, Amplex Red glucose oxidase fluorescence. Potency, µM (highest dose often 76.4 µM), inactives show at the highest dose activity change, negative = inhibition, hits mostly inhibitors. hit rate 0.38% among 300,000;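 note: potency is the fitted concentration of half-maximal effect; 0% = full enzyme reaction and -100% = no-enzyme basal signal; the screen sought inhibitors and activators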
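Recombinant human enzyme (4 nM); glycogen substrate; 37 C, 40 min, pH 5.0. Readout: coupled glucose oxidase/Amplex Red fluorescence.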
GAA spleen mod: inhibits or activates alpha-glucosidase in human spleen homogenate; hit rate 0.006% among 240,000; human spleen homogenate, 4-MU-alpha-glucoside fluorescence; P10253; Potency, µM (highest dose often 79.9 µM), inactives show at the top dose activity change, negative = inhibition, most hits filed as inhibitors; AID 2112;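 note: potency is the fitted concentration of half-maximal effect; 0% = enzyme with vehicle and -100% = no enzyme basal signal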
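Compounds were titrated against alpha-glucosidase in spleen homogenate at pH 5.0, with 1 mM 4-methylumbelliferyl substrate for 40 min at 37 C. Reactions were quenched with pH 10 NaOH/glycine and fluorescence measured.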
Starred values were filed as active, the others as inactive; ? = inconclusive; . = not tested or not shown; [ ] = remark or other dose. Calls come from the whole dose curve; as a rule, active = well fitted curve in the direction sought with a large enough effect; inconclusive = small, poorly fitted or top-dose-only effect, or another doubt; inactive = no such curve, though single readings can be large; an effect the other way counts as inactive or inconclusive.

SMILES | N370S GC | GAA inhib | GLA inh pH 4.5 | GLA spleen mod | GAA glycogen mod | GAA spleen mod
CCc1ccc(NC2=NCC(c3ccccc3)S2)cc1 (configuration not stated) | -12.1% | -7.9% | -0.4 | 3.7% | -4.0% | 3.5%
COC(=O)c1cc(NCc2ccccc2F)ccc1N1CCOCC1 | 3.5% | -1.4% | -9.7 | 5.4% | ? | 6.4%
Cc1nn(Cc2ccc(Cl)cc2Cl)c(Cl)c1/C=N/NC(=O)CNc1cccc(C(F)(F)F)c1 | -5.5% | -2.4% | -0.7 | 1.2% | 6.9% | 4.9%
COc1ccc(NC(=O)C2CC(c3c(F)cccc3Cl)=NO2)cc1 (configuration not stated) | -12.5% | . | . | . | 14.6%[76.3 µM] | .
O=C(Cn1c(=O)n(Cc2ccccc2)c(=O)c2sc3ccccc3c21)Nc1ccccc1 | . | . | . | . | 7.94µM* | .
COc1ccc(-c2cnnc(N/N=C/c3ccc(O)c(O)c3)n2)cc1 | -13.1% | -1.9% | -7.2 | -5.2% | 11.2µM* | -9.3%
N#Cc1c(NC(NC(=O)c2ccco2)C(=O)c2ccccc2)sc2c1CCCC2 (configuration not stated) | ? | -7.5% | -10.5 | 0.1% | 22.4µM* | -1.3%
CCN(CC)S(=O)(=O)c1ccc(N2CCCC2)c(NC(=O)c2ccccc2OC)c1 | ? | . | -11.3 | -5.2% | 1.9% | -16.7%
NS(=O)(=O)CCCc1ccccc1 | 2.8% | . | . | . | . | .
Clc1cccc(Cl)c1/C=N\Nc1nccs1 | 22.2% | -4.3% | 6.4 | -1.6% | 28.2µM* | -5.1%
Oc1ccc(-c2nc3ccccn3c2NCc2ccco2)cc1 | ? | 1.8% | -1.8 | 2.7% | 14µM* | 2.5%
Cc1cc(OCCn2cc(/C(N)=N/O)c3ccccc32)ccc1Cl | ? | -4.8% | 2.3 | 1.8% | 17.8µM* | -20.2%
O=C(CCCN1C(=O)c2ccccc2C1=O)Nc1cccc(S(=O)(=O)NC2=NCCC2)c1 | 1.9% | 3.0% | 11.9 | -7.3% | -0.8% | -0.1%
CN(C)N(Cc1ccccc1)C(=O)C(O)(c1ccccc1)c1ccccc1 | -8.4% | . | . | . | . | .
Cc1sc2nc(N)sc2c1C | 0.8% | -5.4% | -16.4 | -7.7% | 17.6µM* | -0.4%
CN(CC(=O)NC1CCCc2ccccc21)S(=O)(=O)c1ccc2c(c1)c(=O)n(C)c(=O)n2C (configuration not stated) | 3.5% | 0.7% | 7.0 | 3.9% | -29.8% | 6.2%
Cc1cc(Br)ccc1NC(=O)C1CCN(S(=O)(=O)c2cccc3nsnc23)CC1 | . | . | . | . | 1.3%[76.3 µM] | .
CCOC(=O)c1c(/N=C/c2ccccc2O)sc2c1CCC2 | 1.1% | 3.9% | -0.1 | 3.8% | 17.8µM* | 0.3%
O=C1OC(N2C(=O)CC[C@H]2C(=O)Nc2ccc3c(c2)OCO3)c2ccccc21 (some centres not stated) | -0.3% | . | . | . | 31.6µM* | .
COc1cc(O)ccc1-c1nc2cc(C)ccn2c1Nc1ccccc1C | . | . | . | . | 12.6µM* | .
COc1ccc(CNC(=O)CN(c2ccc(C)cc2)S(=O)(=O)c2c(C)n[nH]c2C)cc1 | . | . | . | . | -4.4%[76.3 µM] | .
CCOc1ccccc1NC(=O)C1=C(C)NC(=O)NC1c1cccs1 (configuration not stated) | 13.5% | -8.1% | 7.5 | 2.0% | -0.3% | -0.3%
COCc1cccc(NC(=O)CCc2ccccc2)c1 | -5.5% | 4.7% | 4.4 | -1.6% | 2.3% | 1.0%
C(=N\Nc1nc2ccccc2[nH]1)/c1ccc2c(c1)OCCO2 | -4.9% | -8.9% | -9.9 | -7.1% | 12.6µM* | 0.6%
NC(=O)c1c(NC(NC(=O)c2ccco2)C(=O)c2ccc(Cl)cc2)sc2c1CCCC2 (configuration not stated) | 26.5% | -11.6% | -3.2 | -6.8% | -0.6% | -17.4%
SMILES | N370S GC | GAA inhib | GLA inh pH 4.5 | GLA spleen mod | GAA glycogen mod | GAA spleen mod
COc1ccc(NC2=C(C(C)=O)C(c3ccc(OC)cc3)C(C(C)=O)C(C)(O)C2)cc1 (configuration not stated) | 5.8% | 1.5% | 3.0 | 7.1% | -26.3% | -0.2%
COc1cc(/C=N\Nc2nc3ccccc3[nH]2)cc(OC)c1OC | -1.6% | 0.0% | 0.6 | 4.7% | 15.7µM* | 4.7%
CCOC(=O)CNc1c(-c2ccc(O)cc2)nc2ccc(Cl)cn12 | ? | 8.9% | -11.9 | 1.3% | 22.4µM* | -7.3%
O=C(Nc1ccc(C(=O)O)cc1)/C(=C\c1ccco1)NC(=O)c1ccccc1Cl | -2.0% | . | . | . | . | .
FC(F)(F)c1ccccc1-c1nccc(NCc2ccccc2)n1 | 11.2µM* | . | -0.4 | 0.7% | . | 12.7%
CC(=O)c1ccc(NC(=O)COc2ccccc2-c2nc(C(C)C)no2)cc1 | . | . | . | . | -9.8%[76.3 µM] | .
Cc1cc(NC2CCCCC2)nc(NCc2ccccc2)n1 | 17.8µM* | 3.0% | -5.8 | 3.6% | 0.8% | 5.0%
CCc1nnc(N/N=C/c2cc(C)c(C)cc2C)n1N | -3.9% | . | . | . | 8.91µM* | .
CSc1nc2oc3c(c2c2nncn12)CC(C)(C)SC3 | ? | ? | 4.1 | ? | -12.7% | -4.2%
O=C(O)C1OC(Oc2c(-c3ccc(O)c(O)c3)oc3cc(O)cc(O)c3c2=O)C(O)C(O)C1O (configuration not stated) | -21.5% | 1.4%[15.4 µM] | -12.4 | -11.7% | 3.98µM* | -16.7%
O=C(NNC(=O)c1ccccc1F)C1=NN(c2ccccc2)C(=O)CC1 | -3.5% | . | . | . | 50.1µM* | .
Cc1c(N=Cc2nc3ccccc3n2C)c(=O)n(-c2ccccc2)n1C | 3.1% | 2.5% | -0.9 | 4.5% | 11.2µM* | -0.7%
CN(c1ccc([N+](=O)[O-])cc1C(=O)Nc1ccccc1)C1CCCCC1 | -11.1% | -5.3% | -3.4 | 4.1% | -0.5% | -0.7%
COc1ccc(NC2=C(Cl)C(=O)N(c3ccccc3)C2=O)c(OC)c1 | 11.5% | -9.5%[15.4 µM] | . | -9.9% | 2.5% | -6.8%
COc1ccc(N2C(=S)NC(C)(C)CC2(C)c2ccc(OC(C)=O)cc2OC(C)=O)cc1 (configuration not stated) | 1.6% | -1.5% | -5.5 | -9.8% | -8.6% | -3.1%
C=CC[n+]1c(-c2ccccc2)csc1NC(C)(C)C | -1.5% | -3.2% | -8.1 | -6.5% | 6.5% | -8.7%
C[C@@H]1O[C@@H](Oc2c(-c3cc(O)c(O)c(O)c3)oc3cc(O)cc(O)c3c2=O)[C@H](O)[C@H](O)[C@H]1O | -6.3% | -3.0%[15.4 µM] | -8.8 | 22.2% | 3.16µM* | -2.1%
CC(CCc1ccccc1)NC(=O)CN1CCN(c2ccc(O)cc2)CC1 (configuration not stated) | -3.2% | ? | 0.7 | -5.2% | 4.43µM* | 0.1%
COCC(=O)Nc1c(C(=O)Nc2ccc3c(c2)OCCO3)oc2ccccc12 | -12.1% | -5.7% | -8.4 | -5.8% | 2.0% | .
CN1CCc2cccc3c2[C@@H]1Cc1ccc(O)c(O)c1-3 | -1.4% | ? | -2.7 | -5.5% | 3.52µM* | -4.2%
CCOc1ccc(NC(=O)CN2CCN(Cc3c(F)cccc3F)CC2)cc1 | 2.0% | . | . | . | -2.4% | .
CC(C)CNC(=O)NC1(C(F)(F)F)Oc2ccccc2O1 | -10.6% | -3.5% | -6.6 | -1.6% | -18.0% | 2.7%
NC(=NCCCCCCN=C(N)/N=C(\N)Nc1ccc(Cl)cc1)/N=C(\N)Nc1ccc(Cl)cc1 | 6.31µM* | . | -3.0 | -23.5% | 3.5%[76.3 µM] | 2.7%
N#Cc1c(Cl)cccc1N1CCC(C(N)=O)CC1 | 14.8% | . | 0.8 | 8.4% | 4.43µM* | 11.2%

Screens (PubChem)
